In PubChem BioAssay AID504558 (Broad Institute, 2011) one finds inhibition data, which are given here for 88 compounds.

The whole screen tested about 350,000 compounds, of which about 2,400 (0.69%) were called active. The sample holds actives, similar compounds and a random draw of the others, so the mix is not that of the screen. Unmarked numbers belong to inactive results. Cut-off read from the data, not from the text of the source: active = inhibition above about 41%; inconclusive = no clear call, values can overlap the other calls; inactive = below that.

A short description of the experiment: EBV LMP1-driven NF-kappaB luciferase reporter inhibitors, primary screen, cell-based, luminescence, single point (AID 504558).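 Note: 0% = neutral control wells and 100% = reference inhibitor control.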 To be noted: LMP1-induced NF-kappaB luciferase reporter cells, at 12.5 µM, hits give high values.
For `O=C(Cc1ccccc1)N1N=C(c2ccncc2)CC1(O)C(F)(F)F` (stereo not drawn), the inhibition (usually the relative decrease from the control value, in per cent) was 4.93%.

Turning to `O=C1[C@H]2[C@@H](c3ccc(C(F)(F)F)cc3)N[C@]3(CCCN(Cc4ccc(Br)cc4)C3=O)[C@H]2C(=O)N1Cc1ccccc1`, the inhibition was -24.7%.

For `O=C(CCc1ccc(O)cc1)NN=Cc1cc(Br)ccc1O`, the inhibition was 6.93%.

As for `O=C(Nc1nc2ccc([N+](=O)[O-])cc2s1)c1ccc(S(=O)(=O)N2CCCc3ccccc32)cc1`, the inhibition was 52.5% (active).

As to `COCCCn1c(=O)/c(=C/c2ccccc2OC(C)C)s/c1=C(\C#N)C(=O)Nc1ccc(C(=O)O)cc1`, the inhibition was 4.37%.

As for `CCOc1cc(/C=N/NC(=O)c2c(C)nc3ccc(Cl)cn23)ccc1O`, the inhibition was -8.3%.

Turning to `CC1(C)CC(N2CCN(C(c3ccccc3)c3ccccc3)CC2)=CC(=[N+]2CCCCC2)C1`, the inhibition was 50.9% (active).

With `N#CCCN(C(=S)Nc1ccc(Cl)c(Cl)c1)C1CCCCC1`, the inhibition was -1.92%.

With `O=C(N/N=C/c1ccccc1O)C1CCCC1`, the inhibition is 0.696%.

For `Cc1cc(-n2nc(C)cc2C)n2ncc(-c3ccccc3)c2n1`, the inhibition was -21%.

With `O=C(Nc1ccccc1Cl)/C(Cl)=C(\Cl)S(=O)c1ccccc1` (stereo not drawn), the inhibition is 69.1% (active).

In the case of `COc1cccc2cc(C(=O)N3CCN(C(=O)c4ccccc4)CC3)c(=O)oc12`, the inhibition was -0.766%.

For the compound `CC1(C)OC(=O)C2=C(CC(c3ccccc3)OC2CCc2ccccc2)O1` (stereo not drawn), the inhibition was 3.89%.

As to `CC(C)(C)N(Cc1ccccc1)C(=O)c1ccncc1`, the inhibition was 11.5%.

Take `OC(COc1ccccc1)CN1CCN(c2cccc(Cl)c2)CC1` (stereo not drawn): the inhibition was 46.9% (active).

Consider `O=C(C1CC1)N1N=C2CCCCC2C1(O)C(F)(F)F` (stereo not drawn), for which the inhibition was 0.262%.

Turning to `C[C@@H]1CN([C@H](C)CO)C(=O)CCCn2cc(nn2)CO[C@H]1CN(C)S(C)(=O)=O`, the inhibition is 1.59%.

In the case of `O=C(COc1ccc(S(=O)(=O)Nc2cccc(C(F)(F)F)c2)cc1)N1CCOCC1`, the inhibition was 5.55%.

In the case of `Cc1ccc(C(=O)NC(=S)Nc2ccc(N3CCOCC3)cc2)cc1`, the inhibition is 1.51%.

With `CCCCCOC(=O)c1ccc(N2C(=O)C3C4C=CC(C4)C3C2=O)cc1` (stereo not drawn), the inhibition was 0.71%.

With `CC1(C2CC2)NC(=O)N(CC(=O)N2CCN(c3ccccc3F)CC2)C1=O` (stereo not drawn), the inhibition is -9.22%.

Turning to `Cc1cccn2c(=O)c3cc(C(=O)NC4CCCCC4)sc3nc12`, the inhibition was -2.71%.

As for `O=C(c1cccs1)N1CCN(Cc2ccc3c(c2)OCO3)CC1`, the inhibition is 2.81%.

In the case of `O=C1/C(=C\c2ccc([N+](=O)[O-])cc2)CS(=O)(=O)C/C1=C/c1ccc([N+](=O)[O-])cc1`, the inhibition is 92.5% (active).

Consider `C/C(=N\OCC(=O)O)c1ccc(Cl)cc1`, for which the inhibition was -9.17%.

As for `CN(C)CCN(C(=O)C1CCCCC1)c1nc2cc3c(cc2s1)OCO3`, the inhibition is 0.636%.

With `O=C(Cc1ccc([N+](=O)[O-])cc1)NCCS(=O)(=O)N1CCN(c2ccccc2)CC1`, the inhibition is -3.09%.

Turning to `O=C(Nc1cc(F)ccc1F)c1ccc2c(=O)n3c(nc2c1)CCC3`, the inhibition was -23.7%.

For the compound `O=C(NCC(F)(F)F)c1ccc(S(=O)(=O)NCCc2ccc3c(c2)OCCO3)cc1`, the inhibition is 0.519%.

With `C=CC(=O)OCCOCCOCCOCCOC(=O)C=C`, the inhibition was 83.3% (active).

Consider `COc1cc2nnn(-c3ccncc3)c2cc1OC`, for which the inhibition is -4.43%.

Consider `CC(C)[C@H](NC(=O)c1ccccc1F)C(=O)Nc1cccc(S(=O)(=O)N2CCOCC2)c1`, for which the inhibition is -8.03%.

Take `CCOC(=O)c1cnc(-n2nc(C)cc2C)nc1NNc1cc(C)nc(-c2ccccc2)n1`: the inhibition was 73.6% (active).

Turning to `CC(C)CCC(=O)Nc1cc(S(=O)(=O)N2CCOCC2)ccc1N1CCCC1`, the inhibition was 0.721%.

`Cc1nnc(N/N=C/c2ccccn2)[nH]c1=O`: the inhibition was 60.6% (active).

On to `O=C(O)C(=Cc1ccc([N+](=O)[O-])cc1)CCc1ccccc1`, for which the inhibition was 2.53%.

Regarding `C[C@@H]1CN([C@@H](C)CO)S(=O)(=O)c2ccc(C#Cc3cccc(F)c3)cc2O[C@H]1CN(C)S(=O)(=O)c1cn(C)cn1`, the inhibition is 5.98%.

`CCOC(=O)CN/C=C(\C#N)c1ccc(F)cc1`: the inhibition was 1.95%.

Consider `O=C1c2ccccc2C(O)N1Cc1ccccc1` (stereo not drawn), for which the inhibition was 49.7% (active).

Turning to `O=C1c2ccccc2C(O)N1Cc1ccccc1Cl` (stereo not drawn), the inhibition was -5.54%.

For `O[C@H]1C[C@H](c2ccc(Cl)cc2)N(Cc2cccs2)C[C@@H]1n1cc(C2CC2)nn1`, the inhibition is 1.65%.

On to `c1c2c(cc3sc(N4CCCCC4)nc13)OCCO2`, for which the inhibition is 58% (active).

For the compound `CCn1c(/C=N/NC(=O)c2ccc(OC)cc2)nc2ccccc21`, the inhibition is 4.88%.

For `CSCCC(NC(=O)c1ccco1)C(=O)Nc1cc(C)ccn1` (stereo not drawn), the inhibition is -34.2%.

As to `COc1cc2c(cc1OC)CN(CC(=O)Nc1ccc(F)cc1)CC2`, the inhibition was 9.89%.

For the compound `Nc1ccc(C(=O)Nc2ccccc2N)cc1`, the inhibition is 43.3% (active).

As to `CC(C)c1cc(C(=O)NC2CCCCCC2)c2ccccc2n1`, the inhibition was -2.77%.

Regarding `C[C@H]1CN([C@@H](C)CO)C(=O)CCCn2cc(nn2)CO[C@@H]1CN(C)S(=O)(=O)c1ccc(-n2cccn2)cc1`, the inhibition was 4.52%.

Regarding `CCc1cc(-c2nnn(CCC3COCCO3)c2CC)ccc1-c1cn(Cc2ccc3ccccc3c2)nn1` (stereo not drawn), the inhibition was 0.755%.

As to `CCCCCCNC(=O)O[C@H]1CN(C(=O)OC(C)C)N(C(=O)OC(C)C)[C@@H]2CN(S(=O)(=O)c3ccc(C)cc3)C[C@]12O`, the inhibition was -5.81%.

Regarding `CC(C)OC(=O)c1ccc(NCc2cc(O)ccc2O)cc1Cl`, the inhibition was 72.4% (active).

As to `O=C(c1cc(-c2ccc(O)cc2)on1)N1CCOCC1`, the inhibition is 12%.

As for `Cc1ccc(S(=O)(=O)/N=C2\C=C(NS(=O)(=O)c3ccc(C)cc3)C(=O)c3ccccc32)cc1`, the inhibition was -0.482%.

In the case of `Cc1cccc(N(C(=O)Cn2nnc(-c3ccc(C)o3)n2)C(C(=O)NC2CCCC2)c2ccncc2)c1` (stereo not drawn), the inhibition was 9.95%.

`Cc1ccsc1C(=O)OCC(=O)Nc1cccc(F)c1`: the inhibition is -4.47%.

Consider `CCOc1cc(/C=N/NC(=O)c2ccncc2)cc(Br)c1O`, for which the inhibition was -1.49%.

On to `CC(=O)c1ccccc1NC(=O)COC(=O)C1COc2ccccc2O1` (stereo not drawn), for which the inhibition was -0.0295%.

Turning to `COc1ccc(C(=O)Nc2cccc(/C=C(/CCC(=O)O)c3nc4ccccc4s3)c2)cc1`, the inhibition was -6.71%.

In the case of `CC1C(=O)N(Cc2cn(Cc3ccco3)nn2)CCS(=O)(=O)N1Cc1ccc(-c2cccc(CO)c2)cc1` (stereo not drawn), the inhibition was 4.76%.

On to `CCCc1ccc(S(=O)(=O)N2CCN(C(=O)c3cc(C)on3)CC2)cc1`, for which the inhibition is -4.88%.

Consider `Cc1sc2nc(CC(N)=O)[nH]c(=O)c2c1-c1ccccc1`, for which the inhibition is -10.6%.

Regarding `COC(=O)c1ccc(NCc2cc(O)ccc2O)cc1`, the inhibition was -94.1%.

Regarding `CC1(c2cccc(N)c2)OCCO1`, the inhibition is -20.7%.

Regarding `COc1ccc(NC2CCCN(C(=O)c3ccccc3-c3ncc[nH]3)C2)cc1` (stereo not drawn), the inhibition is 1.54%.

For the compound `COc1ccc(-c2cc3ncccc3cn2)cc1`, the inhibition is -15.8%.

For the compound `Cc1noc(C)c1S(=O)(=O)N(C)C[C@H]1OCCCC[C@@H](C)Oc2ccc(NC(=O)CCCN(C)C)cc2C(=O)N([C@H](C)CO)C[C@@H]1C`, the inhibition is -4.38%.

On to `Cn1ncc([N+](=O)[O-])c1C(=O)Nc1cc(Cl)ccc1Cl`, for which the inhibition is 1.05%.

Consider `O=C(c1cc2cc(Br)cc(Br)c2oc1=O)N1CCOCC1`, for which the inhibition was 83.6% (active).

As to `C=CCn1c(C)cc(C2=NNC(=NCC)SC2)c1C`, the inhibition was 86.2% (active).

On to `CN1CCn2cnc(C(=O)NCC(=O)OC(C)(C)C)c2C1=O`, for which the inhibition was 6.74%.

On to `COc1cc(OC)nc(N/N=C(\c2ccccc2)c2ccncc2)n1`, for which the inhibition was 3.44%.

As to `CCC(C)NC(=O)C1c2ccccc2C(=O)N1Cc1ccccc1` (stereo not drawn), the inhibition is 30.9%.

As to `COCOCCn1cc(CN2CCS(=O)(=O)N(Cc3ccc(-c4cccc(N(C)C)c4)cc3)C(CC(C)C)C2=O)nn1` (stereo not drawn), the inhibition was 5.25%.

As to `CC1(C)C2CCC1(C)C(OC(=O)c1ccc(O)cc1)C2` (stereo not drawn), the inhibition is -2.13%.

Turning to `COc1ccc(C(=O)N/N=C(\C)CC(=O)Nc2ccc(Cl)cn2)cc1`, the inhibition was -1.25%.

Regarding `COc1ccc(/C=C2\SC(=S)N(CCC(=O)N3CCOCC3)C2=O)cc1OC`, the inhibition is 9.24%.

As for `COc1ccc(CN2C(=O)C(CC(=O)NCc3cccc4ccccc34)CC(C(=O)N3CCOCC3)=C2C)cc1` (stereo not drawn), the inhibition is 1.6%.

As to `COC(=O)C(C)NC(=O)COc1ccc2ccccc2c1` (stereo not drawn), the inhibition was -5.65%.

Consider `C[C@@H]1CN([C@@H](C)CO)C(=O)c2cc(Br)cnc2O[C@@H]1CN(C)C(=O)C1CCCCC1`, for which the inhibition was -0.141%.

`O=C(CCn1ccc([N+](=O)[O-])n1)Nc1nccs1`: the inhibition is -2.16%.

In the case of `COc1ccc(Cl)cc1NC(=O)CN(C)C(=O)c1cn(-c2ccccc2)nc1-c1cccs1`, the inhibition was 2.49%.

Turning to `CC1=C(C(=O)N2CCOCC2)CC(CC(=O)NCc2cccc3ccccc23)C(=O)N1CCC1=CCCCC1` (stereo not drawn), the inhibition is -1.54%.

As to `CCOc1ccc(NC(=O)c2cc(C)nc3ccccc23)cc1`, the inhibition was -0.28%.

On to `COc1ccc(Cn2c(=O)oc3ccccc32)cc1`, for which the inhibition is -3.08%.

With `O=C(NN=Cc1ccccc1O)NN=Cc1ccccc1O`, the inhibition was 33.4%.

For the compound `NS(=O)(=O)c1cccc(NC(=O)CN2CCCc3ccccc32)c1`, the inhibition was -3.3%.

Take `Cc1ccccc1C(=O)NC(=S)Nc1ccc(N2CCN(C(=O)c3ccccc3)CC2)cc1`: the inhibition was 43.1% (active).

With `CC(OC(=O)c1cccc(S(=O)(=O)N2CCOCC2)c1)C(=O)NCC1CCCCC1` (stereo not drawn), the inhibition was -1.25%.
